Where a name gives a salt, the structure may show the parent alone. Out of some 2,100 compounds screened, about 180 (8.6%) showed an effect of 50% or more. This is one part of a sample in which strong results are shown more often than they occur.
System: MOLM1 and UCSD/AML1 (averaged)
Experiment: cell viability relative to DMSO control (POC); higher = less growth inhibition
Conditions: 1 µM; 72 h
Procedure: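 Primary viability screen in the 3q26 EVI1-high AML cell lines MOLM1 and UCSD/AML1 (1.5e3 cells/well, 384-well), compounds at 1 uM for 72 h. ATP CellTiter-Glo read-out given as percent of viable cells over DMSO control (POC), averaged over duplicates. DMSO was the negative control and 5 uM etoposide the positive control. This mapping covers the MicroSource Spectrum and Selleck anticancer libraries (drug names).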

SMILES	cell viability [%]
COC(=O)C(O)c1ccccc1 (stereo not drawn)	106
O=c1cc(-c2ccc(O)cc2)oc2cc(O[C@@H]3O[C@H](CO)[C@@H](O)[C@H](O)[C@H]3O[C@@H]3OC[C@](O)(CO)[C@H]3O)cc(O)c12	119
COc1ccc2c(=O)c(CC(=O)O)coc2c1	98.6
N=C(N)NC(=N)Nc1ccccc1	99.7
O=C(O)c1nc2cc(Cl)c(Cl)cc2nc1O	98.3
CC(C)CCC[C@@H](C)[C@H]1CC[C@H]2[C@@H]3CC[C@H]4C[C@H](O)CC[C@]4(C)[C@H]3CC[C@]12C	110
Cc1ccc(S(=O)(=O)C=CC#N)cc1	1.01
Cc1ccc(O)c([C@H](CCN(C(C)C)C(C)C)c2ccccc2)c1	92.5
C=CC[S+]([O-])C[C@H](N)C(=O)O (mixture of isomers)	89.6
CCN(CC)C(=S)SSC(=S)N(CC)CC [Disulfiram (Antabuse)]	1.33
CCN(CC)C(=S)SSC(=S)N(CC)CC	5.82
CC1=CC(=O)[C@H]2C(C)(C)CCC[C@]2(C)[C@@]1(O)CCc1ccoc1	110
COC(=O)CC[C@@H](C)[C@H]1CC[C@H]2[C@@H]3[C@H](O)C[C@@H]4C[C@H](O)CC[C@]4(C)[C@H]3C[C@H](O)[C@]12C	95.2
C[C@@H]1CCN(C(=O)CC#N)C[C@@H]1N(C)c1ncnc2[nH]ccc12	72.1
O=C(O)c1cc(-c2ccc(F)cc2F)ccc1O	112
CNC(=O)c1ccccc1Sc1ccc2c(/C=C/c3ccccn3)n[nH]c2c1 [Axitinib]	19.1
C[C@H]1CC2C3CCC4=CC(=O)C=C[C@]4(C)[C@@]3(F)[C@@H](O)C[C@]2(C)[C@@]1(O)C(=O)COP(=O)(O)O (stereo partly drawn)	72.3
COc1c(-c2coc3cc4c(cc3c2=O)CC(OC(C)=O)C(C)(C)O4)ccc2c1C=CC(C)(C)O2 (stereo not drawn)	88.7
Fc1cc(-c2cccc3ncc(-c4cnn(C5CCNCC5)c4)nc23)cc(F)c1CN1CCOCC1	24.6
CCC(C(N)=O)c1ccccc1 (stereo not drawn)	109
COc1cc(O)ccc1C(C)=O	97.9

SMILES	cell viability [%]
CC(C)=CCC1=C(O)C(=O)c2ccccc2C1=O	118
N[C@@H](CSCSC[C@H](N)C(=O)O)C(=O)O	99.3
CS(=O)(=O)c1cccc(CNc2nc(Nc3ccc4c(c3)CCC(=O)N4)ncc2C(F)(F)F)c1	83.3
CC(=O)NCC(=O)N1[C@@H]2CC[C@H]1c1ccc(Nc3ncc(C(F)(F)F)c(NC4CCC4)n3)cc12	20.2
CN(c1ncccc1CNc1nc(Nc2ccc3c(c2)CC(=O)N3)ncc1C(F)(F)F)S(C)(=O)=O	58.6
CC(=O)/C=C\[C@@H]1[C@@]2(C)CCCC(C)(C)C2CC[C@@]1(C)O (stereo partly drawn)	99.2
COc1cc2c(cc1OC)-c1c(oc3cc(O)cc(O)c3c1=O)CO2	103
COC1=C(O)C(=O)c2c(cc3oc(C(C)=O)c(O)c3c2O)C1=O	86.8
CCCCC(=O)Oc1ccccc1C(=O)O	115
COC(=O)C[C@H]1C(C)(C)[C@@H](OC(C)=O)[C@@H]2CC3C4CC(=O)O[C@@H](c5ccoc5)[C@]4(C)CCC3[C@@]1(C)C2=O (stereo partly drawn)	88.1
CCCCOc1ccc(C(=O)CCN2CCCCC2)cc1	104
Cc1cnc(Nc2ccc(OCCN3CCCC3)cc2)nc1Nc1cccc(S(=O)(=O)NC(C)(C)C)c1	13
CC1(C)[C@@H](O)CC[C@]2(C)[C@H]3C(=O)C=C4[C@@H]5C[C@@](C)(C(=O)O)CC[C@]5(C)CC[C@@]4(C)[C@]3(C)CC[C@@H]12	95.5
OCC(O)C(O)C(O)C(O)C(O)CO (stereo not drawn)	102
COc1ccc2c(c1)OC/C(=C\c1ccc(OC)c(O)c1)C2=O	18.3
COc1ccc2c(c1)OC/C(=C/c1ccc(OC)c(OC)c1)C2=O	108
COc1ccc2c(c1)OCC(Cc1ccc(OC)c(OC)c1)C2=O (stereo not drawn)	112
COC(=O)[C@@H]1OC(=O)C2OC23[C@@]1(C)CCC1[C@]2(C)C(C[C@H](O)[C@]13C)C(C)(C)[C@H](OC(C)=O)C[C@@H]2OC(C)=O (stereo partly drawn) [7beta-HYDROXY-7-DESACETOXYKHIVORINIC ACID, METHYL ESTER]	111
COC(=O)C[C@H]1C(C)(C)C2(O)OC34CC2C(=O)[C@]1(C)C3CC[C@]1(C)C4=CC(=O)O[C@H]1c1ccoc1 (stereo partly drawn) [8beta-HYDROXYCARAPIN, 3,8-HEMIACETAL]	89
CC(C)CC(NC(=O)OCC1c2ccccc2-c2ccccc21)C(=O)O (stereo in doubt)	105
COc1cccc2c1C(=O)c1c(O)c3c(c(O)c1C2=O)C[C@@](O)(C(C)=O)C[C@@H]3O[C@H]1C[C@H](N)[C@H](O)[C@H](C)O1	1.85

SMILES	cell viability [%]
COc1cccc2c1C(=O)c1c(O)c3c(c(O)c1C2=O)C[C@@](O)(C(=O)CO)C[C@@H]3O[C@H]1C[C@H](N)[C@H](O)[C@H](C)O1	1.67
COc1cccc2c1C(=O)c1c(O)c3c(c(O)c1C2=O)C[C@@](O)(C(=O)CO)C[C@@H]3O[C@H]1C[C@H](N)[C@H](O)[C@H](C)O1 [Doxorubicin (Adriamycin)]	1.61
CC(=O)[C@]1(O)Cc2c(O)c3c(c(O)c2[C@@H](O[C@H]2C[C@H](N)[C@H](O)[C@H](C)O2)C1)C(=O)c1ccccc1C3=O [Idarubicin HCl]	1.49
COc1cccc2c1C(=O)c1c(O)c3c(c(O)c1C2=O)C[C@@](O)(C(C)=O)C[C@@H]3O[C@H]1C[C@H](N)[C@H](O)[C@H](C)O1 [Daunorubicin HCl (Daunomycin HCl)]	1.38
COc1cccc2c1C(=O)c1c(O)c3c(c(O)c1C2=O)C[C@@](O)(C(=O)CO)C[C@@H]3O[C@H]1C[C@H](N)[C@@H](O)[C@H](C)O1 [Epirubicin Hydrochloride]	1.66
COc1cccc2c1C(=O)c1c(O)c3c(c(O)c1C2=O)C[C@@](O)(C(=O)CO)C[C@@H]3O[C@H]1C[C@H](N)[C@@H](O)[C@H](C)O1	5.86
CCCCCCCCCCCC[C@@H](C(=O)O)[C@H](C)C(=O)O	96
Cc1cc(O)cc(=O)o1	112
O=C1C=C(O)C(=O)c2ccccc21	92.9
CC(=O)OCC(=O)[C@@]1(O)CC[C@H]2[C@@H]3C[C@H](C)C4=CC(=O)C=C[C@]4(C)[C@H]3[C@@H](O)C[C@@]21C [6alpha-METHYLPREDNISOLONE ACETATE]	65
CC(=O)O[C@]1(C)CC[C@@]23C[C@H]1C(C)(C)[C@@H]2CC[C@H]3C	107
C[C@H]1CC[C@@H](C(C)(C)O)CC2=C1CC[C@@H]2C	94.4
Oc1ccc2c(c1)OC[C@]1(O)Cc3cc(O)c(O)cc3[C@H]21	105
COc1cc2ccc(=O)oc2cc1O	94.7
CC1/C(=N/O)C[C@@H]2C[C@H]1C2(C)C (stereo partly drawn)	102
C[n+]1ccccc1C=NO	99.8
COc1ccc(C2CC(=O)c3ccc(OC)cc3O2)cc1 (stereo not drawn)	109
N#Cc1c(O)c2c(-c3ccc(-c4ccccc4O)cc3)csc2[nH]c1=O	97.3
COC(=O)[C@H]1[C@H]2C[C@H]3c4[nH]c5cc(OC)ccc5c4CCN3C[C@H]2C[C@@H](OC(=O)c2cc(OC)c(OC)c(OC)c2)[C@@H]1OC	111
COC1=C[C@@H](C)[C@@H]2C[C@H]3OC(=O)C[C@H]4C(C)=C(OC)C(=O)[C@H]([C@@]2(C)C1=O)[C@@]34C	93.7
CC(C)CC(=O)Nc1n[nH]c2c1CN(C(=O)C1CCN(C)CC1)C2(C)C	49.4

SMILES	cell viability [%]
O=c1[nH]cnc2nc[nH]c12	102
CC1(C)CC[C@]2(C)CC[C@]3(C)C(=CC[C@@H]4[C@@]5(C)CC[C@H](O)C(C)(C)[C@@H]5CC[C@]43C)[C@@H]2C1 [beta-AMYRIN]	91.8
CC1(C)CNc2cc(NC(=O)c3cccnc3NCc3ccncc3)ccc21 [Motesanib Diphosphate]	86.1
CCCCC(CC)CN=C(N)N=C(N)NCCCCCCNC(N)=NC(N)=NCC(CC)CCCC (stereo not drawn)	7.07
O=C(O)[C@]1(O)C[C@@H](O)[C@@H](O)[C@H](O)C1	97.5
C[C@@H]1CN(CC(=O)Nc2ccc3c(c2)Cc2cccc(-c4cc(=O)cc(N5CCOCC5)o4)c2S3)C[C@H](C)O1	88.5
CCCCCC(=O)Cc1cc(O)cc(O)c1C(=O)Oc1cc(CC(=O)CCCCC)c(C(=O)O)c(OC)c1	87.8
COc1c(-c2coc3cc4c(cc3c2=O)CC(O)C(C)(C)O4)ccc2c1C=CC(C)(C)O2 (stereo not drawn)	82.2
COc1ccc(CC(=O)c2ccc(O)cc2O)cc1	107
O.O.O.O.O.O.O.O.O.O.O.O.O.O.O.O.O=S(=O)([O][Al])OC[C@H]1O[C@@](COS(=O)(=O)[O][Al])(O[C@H]2O[C@H](COS(=O)(=O)[O][Al])[C@@H](OS(=O)(=O)[O][Al])[C@H](OS(=O)(=O)[O][Al])[C@H]2OS(=O)(=O)[O][Al])[C@@H](OS(=O)(=O)[O][Al])[C@@H]1OS(=O)(=O)[O][Al]	101
COC(=O)C[C@H]1C(C)(C)[C@@H](OC(C)=O)[C@@H]2CC3=C4CC(=O)O[C@@H](c5ccoc5)[C@]4(C)CC[C@@H]3[C@@]1(C)C2=O	103
COC(=O)c1c(C)cc(O)cc1O	98.5
Cc1cc(C(C)(C)CC(C)(C)C)ccc1OCCOCC[N+](C)(C)Cc1ccccc1	88.2
CC(C)(C)CC(C)(C)c1ccc(OCCOCC[N+](C)(C)Cc2ccccc2)cc1	97.1
CCCCCCCCCCCCC[N+](C)(C)Cc1ccccc1	25.7
Cc1ccc(C(C)C)cc2c(C)ccc1-2	84.7
COc1ccc(-c2cc(=O)c3c(O)c(OC)c(OC)c(OC)c3o2)cc1OC	80.2
O=C(CCCCCCC(=O)Nc1ccccc1)NO [Vorinostat (SAHA)]	22
O=C(Nc1ccccc1)c1ccccc1O	97.1
O=C(Nc1ccccc1)Nc1ccccc1	87.7

From the supplement of paper PMC11150407
